{"source": "PubChem BioAssay AID2606", "about": "(The Scripps Research Institute Molecular Screening Center, 2010)", "note": "Out of some 320,000 compounds screened, about 160 (0.05%) were called active. Many of the other results were omitted from the sample, so actives are more common in it than they were. Values without a mark were called inactive. No stated cut-off is given here; in the data, active means inhibition above about 38%; inactive means the rest.", "data": [{"biological_target": "Serine protease Rv3671c (Mycobacterium tuberculosis (strain ATCC 25618 / H37Rv)) (UniProt P9WHR9)", "sequence (P9WHR9 whole entry, looked up, the tested form may be a part)": "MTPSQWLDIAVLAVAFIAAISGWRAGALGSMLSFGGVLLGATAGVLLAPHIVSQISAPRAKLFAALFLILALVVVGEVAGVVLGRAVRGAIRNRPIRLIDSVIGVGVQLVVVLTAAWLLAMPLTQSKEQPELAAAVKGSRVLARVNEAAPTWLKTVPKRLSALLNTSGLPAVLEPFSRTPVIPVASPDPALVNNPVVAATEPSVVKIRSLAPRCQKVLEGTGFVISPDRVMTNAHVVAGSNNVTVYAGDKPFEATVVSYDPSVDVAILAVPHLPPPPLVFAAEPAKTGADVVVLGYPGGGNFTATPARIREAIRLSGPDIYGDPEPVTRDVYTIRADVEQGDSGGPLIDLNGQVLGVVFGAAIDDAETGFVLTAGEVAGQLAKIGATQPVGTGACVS", "experiment": "Rv3671c serine protease inhibitors, primary screen, biochemical, fluorescence polarization, M. tuberculosis H37Rv (AID 2606);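 further: extracellular domain of Rv3671c used as enzyme; 0% = enzyme with DMSO and 100% = no enzyme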", "conditions": "at 5.96 µM; active compounds read high", "units": {"inhibition": "%"}, "values": [{"smiles": "COc1ccc(Br)cc1CN1CCN(C(=O)c2cccc(OC)c2OC)CC1", "inhibition": -2.08}, {"smiles": "CCCc1nc2ccccc2c(C(=O)OCc2nnc(-c3cc(OC)c(OC)c(OC)c3)o2)c1CC", "inhibition": -9.57}, {"smiles": "CCOC(=O)[C@@H]1[C@H]2COc3ccc(Br)cc3[C@H]2N2C(=O)N(c3ccc(Cl)cc3)C(=O)[C@@]12C", "inhibition": -4.24}, {"smiles": "Cc1cc(NC(=O)CN2C(=O)NC(CC(C)C)C2=O)no1", "note": "(stereo not given)", "inhibition": 2.81}, {"smiles": "CSc1nc2ccccc2cc1/C=C(\\C#N)c1ccc(Cl)cc1Cl", "inhibition": 3.83}, {"smiles": "COc1ccc(NC(=O)C2C3CCC(O3)C2C(=O)O)cc1OC", "note": "(stereo not given)", "inhibition": -2.75}, {"smiles": "CCN1CC=C2C(C#N)=C(N)C(C#N)(C#N)[C@H](c3ccoc3)[C@H]2C1", "inhibition": 3.86}, {"smiles": "O=c1[nH]c2ccccc2n2c(-c3ccccc3)nnc12", "inhibition": -13}, {"smiles": "COc1ccc(/C=C/C(=O)NC(=S)NN2CCCCC2c2cccnc2)cc1", "note": "(stereo not given)", "inhibition": -0.41}, {"smiles": "CCOc1ccccc1NC(=O)C1CCCN(S(=O)(=O)c2ccccc2)C1", "note": "(stereo not given)", "inhibition": -17.1}, {"smiles": "O=C(Nc1ccccc1C(=O)O)c1ccc(N2C(=O)C3CC=CCC3C2=O)cc1", "note": "(stereo not given)", "inhibition": -4.79}, {"smiles": "CCOc1ccc(CN(C)C(=O)c2ccc(=O)[nH]c2)cc1", "inhibition": 0.46}, {"smiles": "O=C(CN1C(=O)NC2(CCCC2)C1=O)OCCOc1ccc(F)cc1", "inhibition": 0.5}, {"smiles": "Cc1cc(NC(=O)CCC(=O)N(Cc2ccccc2)C(C(=O)NC2CCCC2)c2ccc(C)o2)no1", "note": "(stereo not given)", "inhibition": -5.73}, {"smiles": "COc1ccc(C(=O)c2c3ccc([N+](=O)[O-])cc3[n+]([O-])n2CCCN)cc1", "inhibition": -2.98}, {"smiles": "O=C(O)C(c1ccccc1)C1(O)CCCCC1", "note": "(stereo not given)", "inhibition": 8.1}, {"smiles": "Cc1ccc2c(C)c(C(=O)N3CCN(c4ccncc4)CC3)oc2c1C", "inhibition": 10.5}, {"smiles": "Cn1sc(=O)c2cc(S(=O)(=O)NC3CC3)ccc21", "inhibition": -8.37}, {"smiles": "Cc1cc(O)ccc1NC1=CC(=O)CC(C)(C)C1", "inhibition": -4.53}, {"smiles": "O=C(Nc1ccc(Br)cc1)c1cc(S(=O)(=O)Nc2ccccn2)ccc1Cl", "inhibition": -7.4}, {"smiles": "O=C(Nc1nnc(Cc2ccc(Cl)cc2)s1)c1ccncc1", "inhibition": 7.51}, {"smiles": "Cc1ccc(-n2c(SCC(=O)Nc3ncc(Cl)cc3Cl)nc3ccccc32)cc1", "inhibition": -17.4}, {"smiles": "O=C(O)c1ccc2c(=O)n3c(nc2c1)/C(=C/c1ccc(Cl)c([N+](=O)[O-])c1)CC3", "inhibition": 8.14}, {"smiles": "COc1ccc(SC[C@H](Cc2ccccc2)N2CCN(CCc3ccccc3)CCC2=O)cc1", "inhibition": 1.82}, {"smiles": "Cc1cc(C(=O)OC(C)C(=O)NC2CCCCC2C)c(C)o1", "note": "(stereo not given)", "inhibition": -0.91}, {"smiles": "COc1cccc(C2SCC(=O)N2c2cccc(C)c2)c1OC", "note": "(stereo not given)", "inhibition": 0.16}, {"smiles": "CS(=O)(=O)c1ccccc1C(=O)Nc1ccc2sccc2c1", "inhibition": -4.05}, {"smiles": "CC1CCC(CN2CCN=C2N(C)C)CC1", "note": "(stereo not given)", "inhibition": -3.89}, {"smiles": "CCn1c(C)nc2cc(C(=O)NNS(=O)(=O)c3ccc(C)cc3C)ccc21", "inhibition": -9.72}, {"smiles": "COc1ccc(CCNC(=O)C2CC3Cn4c(nc5cc(C)c(C)cc54)C3N2C)cc1", "note": "(stereo not given)", "inhibition": -15.6}]}]}
